High-throughput results from PubChem.
ssDAF-12 act: activates DAF-12 receptor from parasite S. stercoralis. HEK293 ssDAF-12/GRIP1 lit1-tk-luc reporter, luminescence; % of 3 µM dafachronic acid response. activation, % at 6.8 µM. 370,000 tested, 1% active;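 active = activation above the mean over all tested compounds plus 3 SD, cut at about 0.9% in these data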
hcDAF-12 act: activators of H. contortus DAF-12 nuclear receptor; HEK293 hcDAF-12 lit1-tk-luc reporter, luminescence; 0% DMSO, 100% Δ7-dafachronic acid; activation, % at 6.8 µM; 370,000 tested, 1.4% active; AID 652067;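 active = activation above the mean of all tested compounds plus 3 SD, cut at about 5.5% in these data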
hgDAF12 agonist: agonists of H. glycines DAF-12 nuclear receptor; HEK293 GAL4-hgDAF12 UAS-luciferase reporter, agonist luminescence; normalized to butyrate control; activation, % at 6.8 µM; 370,000 tested, 1.8% active; AID 687014;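 active = activation above a cutoff set at the mean of all screened compounds plus 3 SD, cut at about 10% in these data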
DAX1 inh-1: inhibits human nuclear receptor DAX1; P51843; HEK293 Gal4-DAX1 luciferase reporter, luminescence; inhibition, % at 6.75 µM; 340,000 tested, 0.99% active;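 active = inhibition above the mean over all tested compounds plus 3 SD, cut at about 4.2% in these data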;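 also: inhibition shows as a rise in luminescence from relieved DAX1 repression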
Target sequence (P51843 207-470 limits assumed): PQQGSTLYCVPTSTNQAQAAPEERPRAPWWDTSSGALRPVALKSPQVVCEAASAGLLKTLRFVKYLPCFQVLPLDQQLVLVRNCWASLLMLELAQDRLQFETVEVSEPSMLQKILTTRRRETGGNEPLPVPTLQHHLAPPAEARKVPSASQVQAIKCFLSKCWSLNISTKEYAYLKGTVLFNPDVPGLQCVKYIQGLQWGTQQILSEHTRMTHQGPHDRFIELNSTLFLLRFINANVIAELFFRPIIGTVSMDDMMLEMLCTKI
DAX1 inh-2: DAX1 (NR0B1) inhibition, primary screen. HEK293T StAR-luciferase reporter, SF-1/DAX-1 repression relief. inhibition, % at 6.8 µM. AID 652010. 370,000 tested, 1.1% active;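 active = inhibition above the mean over all tested compounds plus 3 SD, cut at about 3.6% in these data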;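 also: higher inhibition means more luminescence from relief of DAX-1 repression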
AHR activator: human AHR activation. AHR-responsive luciferase reporter cells, luminescence. activation, % at 5 µM. 320,000 tested, 2.5% active; in the data active = activation above about 47%
Numbers stand for hits; i = inactive; nt = no result given. Most compounds without a hit are left out; they make up all but 5.7% or so of the library.

SMILES | ssDAF-12 act | hcDAF-12 act | hgDAF12 agonist | DAX1 inh-1 | DAX1 inh-2 | AHR activator
O=C(CSc1ccc2nnc(-c3ccccn3)n2n1)Nc1ccc2c(c1)OCO2 | i | i | i | i | i | 53
O=C(NCCc1csc(-c2cccnc2)n1)c1ccc(Br)o1 | i | i | i | i | i | 65.3
Cc1ccc(O)c(C2=Nc3ccccc3N=C(c3ccc([N+](=O)[O-])cc3)C2)c1 | 1.0 | i | i | i | i | i
N#Cc1cc2c(N)c(C(=O)Nc3ccccc3)sc2nc1N | nt | nt | nt | nt | nt | 64.2
Cc1ccccc1NC(=O)c1ccc2c(c1)OCCO2 | i | i | i | i | i | i
COc1ccc(NC(=O)c2cc(S(=O)(=O)N3CCCCC3)c[nH]2)cc1Cl | i | i | i | i | i | i
Cc1oc2c(C)c3oc(=O)c(CCC(=O)N4C[C@H]5C[C@@H](C4)c4cccc(=O)n4C5)c(C)c3cc2c1C | i | i | i | 4.9 | i | i
O=C(NCCc1c[nH]c2ccccc12)c1cc(S(=O)(=O)N2CCCCC2)ccc1N1CCOCC1 | 1.9 | i | i | i | i | i
Cc1cc(-c2nc3cccnc3s2)ccc1NS(=O)(=O)c1ccc2c(c1)OCCO2 | i | i | i | i | i | 48
CC(=O)n1cc(C2C(=O)CC(C)(C)CC2=O)c2ccccc21 | 1.4 | 6.3 | i | i | i | i
CN(C(=O)CSc1nnc(-c2cccnc2)o1)C1CCCCC1 | i | i | i | i | i | i
O=[N+]([O-])c1cccc(C(=Nc2cccc(Cl)c2)NO)c1 | i | i | i | i | i | 88
O=C(Nc1ccccc1)Nc1cccc2ccccc12 | i | i | i | i | i | i
CCn1c(SCC(=O)N(C)C)nc2cc(S(=O)(=O)N3CCCCC3)ccc21 | i | i | i | i | i | i
Fc1cc(Cl)c(OCc2noc(-c3ccsc3)n2)c(Cl)c1 | i | i | i | i | i | i
C(=Cc1cnnc2ccccc12)c1ccccc1 | i | i | 13 | i | i | nt
Cc1ccc(C(=O)Nc2ccccc2N2CCCCC2)o1 | i | i | i | i | i | i
N/C(=N\OC(=O)c1ccc2c(c1)OCO2)c1cccc([N+](=O)[O-])c1 | i | i | i | i | i | i
O=C(/C=C/c1ccc(Cl)cc1Cl)N1CCc2ccccc21 | i | i | 13 | i | i | i
Cc1c(C(=O)c2ccccc2)c(=O)n(C)c(=O)n1C | i | i | i | i | i | i
COc1ccc2c(c1)oc(=O)c1ccccc12 | i | i | i | i | i | i
O=c1nc(N2CCOCC2)nc(N/N=C/c2ccc3c(c2)OCO3)[nH]1 | i | i | i | i | i | i
CC1=NN(C(N)=S)C(=O)C1N=Nc1ccc(Cl)cc1 (configuration not stated) | i | i | 11.3 | i | i | nt
Cc1ccc(C2CC(c3cccs3)=NN2C(=O)CSc2nc3ccccc3o2)cc1 (configuration not stated) | i | i | i | i | i | 75
COCC(=O)Nc1cc(C)cn(Cc2ccccc2Cl)c1=O | i | i | i | i | i | i
SMILES | ssDAF-12 act | hcDAF-12 act | hgDAF12 agonist | DAX1 inh-1 | DAX1 inh-2 | AHR activator
O=c1cc(CSc2nnc(Nc3ccccc3)s2)nc2sccn12 | i | i | i | i | i | 57
CC1OC(CCc2cccc(Cl)c2)Cc2[nH][nH]c(=O)c21 (configuration not stated) | 2.0 | i | i | nt | i | nt
CN1CCCCCC1C(=O)N1CCC(N2CCC(C(=O)N3CCOCC3)CC2)CC1 (configuration not stated) | i | i | i | i | i | i
CCS(=O)(=O)Nc1cccc(-c2nc3cccnc3s2)c1 | i | i | i | i | i | 76
NC(=O)CN(N=Nc1cccc([N+](=O)[O-])c1)c1cccc([N+](=O)[O-])c1 | i | i | i | i | i | i
O=C(Nc1cccc(F)c1)c1ccc(-c2ccccc2Cl)o1 | nt | nt | nt | i | nt | 50
O=S1(=O)c2ccc(N3CCSCC3)cc2Oc2ccccc2CN1Cc1cn(Cc2ccc(Cl)cc2)nn1 | i | i | i | nt | i | nt
O=C(Nc1sc2c(c1C(=O)O)CCCCC2)c1cccs1 | 1.0 | i | i | i | i | i
CCCCc1nnc(NC(=O)C(C)Sc2nc(O)c(Cc3ccccc3)c(=O)[nH]2)s1 (configuration not stated) | i | i | i | i | i | i
O=C(COc1ccc(S(=O)(=O)N2CCc3ccccc32)cc1Cl)NCc1ccccn1 | 0.9 | i | i | i | i | i
CCCCNC(=O)CCCN1C(=O)c2cccnc2Sc2ccccc21 | i | i | i | i | i | i
